Test results as given in PubChem BioAssay (NCATS).
Results filed as inconclusive are left out. A number with no mark means an inactive call. Activity calls are given as the source filed them. The call rests on the fitted dose curve; in most records, active means well fitted inhibition curve with a large enough effect; inconclusive means small, poorly fitted or top-dose-only effect; inactive means flat fitted curve, though single readings scatter. Where a SMILES comes first, the peptide text is derived from it. [ ]: non-standard residue; d: D form. pGlu = O=C1CC[C@@H](C(=O)O)N1; Thz = O=C(O)[C@@H]1CSCN1

These compounds were tested on astro (assay: Drug repurposing screens with cells derived from glioblastoma tumor samples (AID 1345199; further: nearly all actives have a fitted effect of over 40% in size)). Details: viability, ATP luminescence, 48 h; series mostly up to 45.9 µM; activity, negative = cell killing: at the top concentration.
Description: CD133+ cells were isolated from GBM patient biopsies and cultured as neurospheres. Neurospheres from four patients were used to screen the NCATS pharmaceutical collection (NPC) library of approved drugs and bioactive compounds. […] The neurospheres were incubated with drugs for 48 hours in 1536-well format, then assayed with an ATP content cell viability assay. […] These hits were cherry picked to confirm activity in the four original GBM lines screened plus three other slower growing GMB lines (unable to yield enough cells for a full primary screen). Variable activities of the confirmed primary hits in the different GBM patient lines were observed. The patient line 206 responded to the greatest number of compounds and line 923 responded to the least amount of active compounds.
On the % scale 0 is the no-effect control and ±100 the full control effect; potency means the concentration at half of the fitted maximal effect.

| SMILES | activity, negative = cell killing | Potency |
| --- | --- | --- |
| CC(N)C(=O)OC(C)(C)Cc1ccc(Cl)cc1 (stereo not given) | -27.4% |  |
| Cc1onc(-c2c(F)cccc2Cl)c1C(=O)N[C@@H]1C(=O)N2[C@@H]1SC(C)(C)[C@@H]2C(=O)O |  | inactive |
| Cc1ccc(C(=O)c2ccc(CC(=O)O)n2C)cc1 | -10.6% [at 21.2 µM] |  |
| CCCC(=O)OC[C@@H](OC(=O)CCC)[C@@H](OC(=O)CCC)[C@H](Cn1c2nc(=O)[nH]c(=O)c-2nc2cc(C)c(C)cc21)OC(=O)CCC | -11.5% |  |
| CCCCCCCCCCCC(=O)[O][Sn]([CH2]CCC)([CH2]CCC)[O]C(=O)CCCCCCCCCCC | -24.5% |  |
| CO[C@H]1C[C@@H]2CC[C@@H](C)[C@@](O)(O2)C(=O)C(=O)N2CCCC[C@H]2C(=O)O[C@H]([C@H](C)C[C@@H]2CC[C@@H](O)[C@H](OC)C2)CC(=O)[C@H](C)C=C(C)[C@@H](O)[C@@H](OC)C(=O)[C@H](C)C[C@H](C)/C=C/C=CC=C1C |  | 35.5 µM (active) |
| C[S+](CC[C@H](N)C(=O)O)C[C@H]1O[C@@H](n2cnc3c(N)ncnc32)[C@H](O)[C@@H]1O (stereo not given in full) |  | inactive |
| C=CC(N)CCC(=O)O (stereo not given) | 4.62% |  |
| CCC1C(=O)OCC1Cc1cncn1C (stereo not given) | -13.2% |  |
| N=C(N)N | -6.13% |  |
| CC[C@H]1OC(=O)[C@H](C)C(=O)[C@H](C)[C@@H](O[C@@H]2O[C@H](C)C[C@H](N(C)C)[C@H]2O)[C@](C)(OC)C[C@@H](C)C(=O)[C@H](C)[C@H]2N(CCCCn3cnc(-c4cccnc4)c3)C(=O)O[C@]12C | -7.24% |  |
| c1ccc2sc(SSc3nc4ccccc4s3)nc2c1 | -2.52% |  |
| N=c1ccn2c(n1)O[C@H]1[C@H](O)[C@@H](CO)O[C@H]12 | -27.9% |  |
| CCCCCCOc1ccccc1C(N)=O |  | 14.1 µM (active) |
| CC1(C)[C@@H](O[C@H]2O[C@H](C(=O)O)[C@@H](O)[C@H](O)[C@H]2O[C@@H]2O[C@H](C(=O)O)[C@@H](O)[C@H](O)[C@H]2O)CC[C@]2(C)[C@H]3C(=O)C=C4[C@@H]5C[C@@](C)(C(=O)O)CC[C@]5(C)CC[C@@]4(C)[C@]3(C)CC[C@@H]12 | -4.45% |  |
| CC1(C)[C@@H](O)CC[C@]2(C)[C@H]3C(=O)C=C4[C@@H]5C[C@@](C)(C(=O)O)CC[C@]5(C)CC[C@@]4(C)[C@]3(C)CC[C@@H]12 |  | inactive |
| C[N+](C)(C)CCOP(=O)(O)OP(=O)([O-])OC[C@H]1O[C@@H](n2ccc(N)nc2=O)[C@H](O)[C@@H]1O |  | inactive |
| O=C(Nc1ccc(C(=O)O)c(O)c1)c1ccccc1 | -15.8% |  |
| N=C1N=C(N)c2cc3ccccc3cc21 |  | 39.8 µM (active) |
| Nc1ccc(O)c(C(=O)O)c1 | -12.6% |  |

| SMILES | activity, negative = cell killing | Potency |
| --- | --- | --- |
| O=C(O)c1cc(O)c(O)c(O)c1 | -6.29% |  |
| CCCSc1ccc2nc(NC(=O)OC)[nH]c2c1 |  | 0.501 µM (active) |
| CC(C(=O)O)c1ccc(C(=O)c2ccccc2)s1 (stereo not given) | -21.6% [at 21.2 µM] |  |
| O=C1CC[C@@H](C(=O)N2CSC[C@H]2C(=O)O)N1 ([pGlu]-[Thz]-OH) | -9.59% |  |
| Cc1c(N)c(=O)n(-c2ccccc2)n1C | -9.82% [at 21.2 µM] |  |
| CN(C)[C@@H]1C(=O)C(C(=O)NCN2CCCC2)=C(O)[C@@]2(O)C(=O)C3=C(O)c4c(O)cccc4[C@@](C)(O)C3C[C@@H]12 (stereo not given in full) |  | inactive |
| CN1[C@@H](CC(=O)c2ccccc2)CCC[C@H]1C[C@H](O)c1ccccc1 | -26.8% |  |
| CCCCCCCCCCCCCCCCCC(=O)O | -18.2% |  |
| CCCCCC[C@@H](O)C/C=C\CCCCCCCC(=O)O |  | inactive |
| COc1cc2c3cc1Oc1cc(ccc1O)C[C@@H]1c4c(cc(OC)c(O)c4Oc4ccc(cc4)C[C@@H]3N(C)CC2)CC[N+]1(C)C | -12.1% |  |
| CC(=O)O[C@H]1C[C@@]2(C)[C@@H](C[C@@H](O)[C@H]3[C@@]4(C)CC[C@@H](O)[C@@H](C)[C@@H]4CC[C@@]32C)/C1=C(\CCC=C(C)C)C(=O)O | -5.95% |  |
| Nc1ccc(C(=O)O)c(O)c1 | -14.3% |  |
| C=CCCCCCCCCC(=O)O | -13.1% |  |
| O=C(O)[C@H](CC(=O)N1C[C@H]2CCCC[C@H]2C1)Cc1ccccc1 | -9.93% |  |
| O=C(O)COc1ccc(C(=O)c2cccs2)c(Cl)c1Cl |  | inactive |
| CN(C)CCn1nnnc1SCC1=C(C(=O)O)N2C(=O)[C@@H](NC(=O)Cc3csc(N)n3)[C@H]2SC1 | -11% [at 21.2 µM] |  |
| COc1cc(/C=C/C(=O)N2CCN(CC(=O)N3CCCC3)CC2)cc(OC)c1OC | -8.44% |  |
| C#CC1(O)CC[C@H]2[C@@H]3CCC4=CCCC[C@@H]4[C@H]3CC[C@@]21C (stereo not given in full) | -19.8% [at 21.2 µM] |  |
| O=C(OCc1ccccc1)c1ccccc1 | -6.85% |  |
| Cc1nc2ccccc2n1Cc1ccc(Cl)cc1 |  | 3.16 µM (active) |
